# Data as given in PubChem BioAssay (Tox21).
# Records with an inconclusive call do not appear. Values without a mark were called inactive. Calls of active or inactive are those of the source. Calls come from the whole dose curve; as a rule, active = well fitted activation curve with a large enough effect in the signal ratio in the repeat runs (not every such curve was filed as active); inconclusive = weak or mixed curves, or effect the other way; inactive = flat fitted curve, though single readings scatter; the % refers to the signal ratio.
# Molecular target: Estrogen receptor beta (Homo sapiens) (UniProt Q92731)
# Experiment: qHTS assay to identify small molecule agonists of the estrogen receptor beta (ER-beta) signaling pathway (AID 1259377)
# Settings: ER-beta-UAS-bla HEK293T, beta-lactamase FRET ratio, 16 h; series mostly up to 92.4 µM; activation: at the top concentration
# From the text: U.S. Tox21 Program National Center for Advancing Translational Sciences [NCATS] NIH Chemical Genomics Center [NCGC] U.S. Environmental Protection Agency [EPA] National Institutes of Environmental Health Sciences [NIEHS] National Toxicology Program [NTP] U.S. Food and Drug Administration [FDA] Tox21 Assay Overview: Estrogen receptor (ER), a nuclear hormone receptor, plays an important role in development, metabolic homeostasis and reproduction. Two subtypes of ER, ER-alpha and ER-beta, have similar expression patterns with some uniqueness in both types. Endocrine disrupting chemicals (EDCs) and their interactions with steroid hormone receptors like ER causes disruption of normal endocrine function. To identify the compounds that activate ER signaling, an ER beta-UAS-bla GripTite cell line (Life technologies, Madison, WI, USA) containing a beta-lactamase reporter gene under the control of an Upstream Activator Sequence (UAS) was used to screen Tox21 10K compound library.
# Tox21 Assay Protocol Summary: ER-beta-UAS-bla HEK293T cells were dispensed at 2,000 cells/5 uL of assay medium containing 2% charcoal stripped FBS per well into black wall/clear-bottom 1536-well plates using a Multidrop Combi (ThermoFisher Scientific, Waltham, MA) dispenser. After the assay plates were incubated at a 37C and 5% CO2 for 6 hr, 23 nL of compounds dissolved in DMSO, positive controls or DMSO only was transferred to the assay plate by a Pintool station (Kalypsys, San Diego, CA). The plates were incubated at 37C and 5% CO2 for 16 hr. Then 1 uL of LiveBLAzerTM B/G FRET substrate was added using a BioRAPTR FRD (Flying Reagent Dispenser, Aurora Discovery, San Diego, CA). After the plates were incubated at room temperature for 2 hours, fluorescence intensity was measured by an Envision plate reader (PerkinElmer, Shelton, CT).
# % is set by controls: 0 for no effect and ±100 for the full control effect; potency is the fitted concentration of half-maximal effect.
# Chain of Estrogen receptor beta (Homo sapiens) (Q92731 whole entry, looked up): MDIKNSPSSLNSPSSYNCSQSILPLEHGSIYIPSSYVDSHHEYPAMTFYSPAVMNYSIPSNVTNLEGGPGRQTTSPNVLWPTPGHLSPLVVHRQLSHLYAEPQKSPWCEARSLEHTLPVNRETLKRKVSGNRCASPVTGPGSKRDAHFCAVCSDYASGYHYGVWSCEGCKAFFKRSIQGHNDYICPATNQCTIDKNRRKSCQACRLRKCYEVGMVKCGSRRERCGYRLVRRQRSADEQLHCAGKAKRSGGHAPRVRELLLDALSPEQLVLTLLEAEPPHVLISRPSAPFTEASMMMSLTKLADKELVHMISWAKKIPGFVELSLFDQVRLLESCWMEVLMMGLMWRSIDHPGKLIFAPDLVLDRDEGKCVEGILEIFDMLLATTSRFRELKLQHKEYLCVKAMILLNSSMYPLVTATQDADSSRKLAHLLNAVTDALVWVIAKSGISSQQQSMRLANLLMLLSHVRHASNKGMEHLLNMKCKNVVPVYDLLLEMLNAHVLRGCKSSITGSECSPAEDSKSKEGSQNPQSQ
SMILES,activation,Potency
COCc1cnc(C2=NC(C)(C(C)C)C(=O)N2)c(C(=O)O)c1 (stereo not given),2.89%,
COC(=O)C1(O)c2ccccc2-c2ccccc21,1.28%,
CCC1(CC)C(=O)NC(=O)NC1=O,4.38% [at 42.5 µM],
O=S(=O)(Cl)Cl,1.42%,
CC(O)CN1CCN(CC(=O)[O-])CCN(CC(=O)[O-])CCN(CC(=O)[O-])CC1.[Gd+3] (stereo not given),0.498% [at 42.5 µM],
C=CC(=O)NC(C)(C)CC(C)=O,5.27%,
CCC1(CCC(C)C)C(=O)NC(=O)NC1=O,3.73%,
C1CCNCC1,12.9%,
O=S(=O)(c1ccccc1)c1ccccc1,-2.17%,
CCCCC(CC)COC(=O)c1c(Br)c(Br)c(Br)c(Br)c1C(=O)OCC(CC)CCCC (stereo not given),-0.0726% [at 42.5 µM],
CC(C)(C)N(NC(=O)c1ccc(Cl)cc1)C(=O)c1ccccc1,4.02%,
CCCN(CCC)c1c([N+](=O)[O-])cc(C(C)C)cc1[N+](=O)[O-],,inactive
CC(C)[C@@H](C(=O)O[C@@H](C#N)c1cccc(Oc2ccccc2)c1)c1ccc(Cl)cc1,,inactive
CCCN(CCOc1c(Cl)cc(Cl)cc1Cl)C(=O)n1ccnc1,,inactive
CCCCOC(=O)CCC(=O)OCCCC,4.63%,
CN1CC[C@]23c4c5ccc(O)c4O[C@H]2[C@@H](O)CC[C@H]3[C@H]1C5,0.0838%,
O=C(O)c1cc(Cl)ccc1Cl,0.321%,
SCc1ccccc1,2.03%,
C=C(C)C(=O)OCCCCOC(=O)C(=C)C,-1.72%,
CCCCNC(=O)OCC#CI,0.454%,

SMILES,activation,Potency
CC(C)(C#N)C(C)(C)C#N,-0.447%,
CC(C)CCON=O,-5.95%,
CC1(C)[C@H](C(=O)O[C@H](C#N)c2cccc(Oc3ccccc3)c2)[C@@H]1C=C(Br)Br,,inactive
c1ccc2c(c1)-c1cccc3cccc-2c13,11.6%,
CCOP(=O)(O)C(N)=O,1.38%,
C=CCN1C[C@H](C)N([C@H](c2ccc(C(=O)N(CC)CC)cc2)c2cccc(OC)c2)C[C@H]1C,-0.859% [at 42.5 µM],
CC(Oc1cc(Cl)c(Cl)cc1Cl)C(=O)O (stereo not given),-3.04%,
CCCSP(=S)(OCC)Oc1ccc(SC)cc1 (stereo not given),0.755%,
C[C@]12CC[C@H]3[C@@H](CCC4=CC(=O)CC[C@@H]43)[C@@H]1CC[C@@H]2OC(=O)CCc1ccccc1,,3.35 µM (active)
C=CCc1ccccc1O,0.745%,
CN(C)N,1.11%,
COP(=O)(OC)OC(Br)C(Cl)(Cl)Br (stereo not given),,inactive
O=C1CC[C@@]2(O)[C@H]3Cc4ccc(O)c5c4[C@@]2(CCN3CC2CC2)[C@H]1O5,-3.16% [at 42.5 µM],
CCOC(=O)C1OC1(C)c1ccccc1 (stereo not given),,inactive
CC(C)(C)NCC(O)c1cc(Cl)c(N)c(C(F)(F)F)c1 (stereo not given),6.62% [at 42.5 µM],
C[N+](C)(C)CC1CO1 (stereo not given),1.47%,
O=C(O)COc1cc(Cl)c(Cl)cc1Cl,,inactive
CCSCc1ccccc1OC(=O)NC,0.287%,
COc1cc(CC#N)cc(OC)c1OC,5.61% [at 42.5 µM],
ClCc1ccccc1Cl,9.2%,
